Results as given in PubChem BioAssay (NCI).
About 79,000 compounds went through this panel and 15% of them were active in at least one assay; those are over-represented in the sample as a whole. Calls of active or inactive are those of the source. Cut-off read from the data, not from the text of the source: active = growth inhibition above about 70%; inactive = the rest.

Tests used:
[1] = NCI Yeast Anticancer Drug Screen. Data for the rad50 strain (AID 155);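 note: 0% = growth of vehicle-only cultures of the same strain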; conditions: S. cerevisiae rad50 strain growth inhibition, stronger effect = higher value
How it was run: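 Growth of the mutant yeast was measured after compound exposure and referenced to vehicle-treated cultures.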

[2] = NCI Yeast Anticancer Drug Screen. Data for the mec2-1 strain (AID 157); conditions: S. cerevisiae mec2-1 strain, stronger effect = higher value
How it was run: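 Each compound was tested on mec2-1 yeast, a strain altered in DNA damage repair or cell cycle control. Growth inhibition is reported relative to vehicle.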

[3] = NCI Yeast Anticancer Drug Screen. Data for the sgs1 mgt1 strain (AID 161);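 note: 0% = growth of cultures given vehicle only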; conditions: S. cerevisiae sgs1 mgt1 strain, stronger effect = higher value
How it was run: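 Test agents were incubated with a DNA-repair-mutant yeast strain. Growth was then read and compared against vehicle-treated controls.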

[4] = NCI Yeast Anticancer Drug Screen. Data for the cln2 rad14 strain (AID 165);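 note: 0% = growth equal to vehicle treated cultures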; conditions: S. cerevisiae cln2 rad14 strain, stronger effect = higher value
How it was run: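 Test compounds were added to cln2 rad14 yeast cultures; inhibition of growth was then determined by comparison with vehicle treatment.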

[5] = NCI Yeast Anticancer Drug Screen. Data for the bub3 strain (AID 167); conditions: S. cerevisiae bub3 mutant strain, stronger effect = higher value
How it was run: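 Whole-cell yeast assay. The mutant strain was incubated with compounds, and growth inhibition was determined by comparison with vehicle-treated cells.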

[6] = NCI Yeast Anticancer Drug Screen. Data for the mlh1 rad18 strain (AID 175); conditions: S. cerevisiae mlh1 rad18 strain growth inhibition, stronger effect = higher value
How it was run: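 Inhibition values reflect reduced growth of mutant yeast versus vehicle-treated controls following compound exposure; the mutations affect DNA damage repair.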

[7] = at 5.0 µM (retest, dose inferred, filed as 0.5)
[8] = at 50.0 µM (retest, dose inferred, filed as 5.0)

Measured: growth inhibition

CC(=O)c1ccc(Br)cc1NC1=CC(=O)c2ncccc2C1=O
active: [1]; [7] 95% | [1]; [8] 95% | [1]; at 50.0 µM 86.7% | [2]; [7] 88% | [2]; [8] 94% | [2]; at 50.0 µM 91.2% | [3]; [7] 81% | [3]; [8] 96% | [3]; at 50.0 µM 88.8% | [4]; [7] 77% | [4]; [8] 90% | [4]; at 50.0 µM 88.3% | [5]; [7] 83% | [5]; [8] 95% | [5]; at 50.0 µM 89.7% | [6]; [7] 87% | [6]; [8] 95% | [6]; at 50.0 µM 87.3%

N#CSCC(=O)c1ccc(Cl)cc1
active: [1]; at 50.0 µM 89.5% | [2]; at 50.0 µM 91% | [3]; [7] 92% | [3]; [8] 98% | [3]; at 50.0 µM 92.5% | [4]; [7] 83% | [4]; [8] 98% | [4]; at 50.0 µM 89.5% | [5]; [7] 93% | [5]; [8] 99% | [5]; at 50.0 µM 89.5% | [6]; at 50.0 µM 89.5%
inactive: [1]; [7] 43% | [1]; [8] 61% | [2]; [7] 60% | [2]; [8] 63% | [6]; [7] 36% | [6]; [8] 56%

N=C(N)c1ccc2oc3ccc(C(=N)N)cc3c(=O)c2c1
active: [2]; [8] 70% | [3]; [8] 76% | [4]; at 50.0 µM 71.8% | [5]; [8] 76% | [6]; [8] 77% | [6]; at 50.0 µM 73.4%
inactive: [1]; [7] 8% | [1]; [8] 65% | [1]; at 50.0 µM 57.8% | [2]; [7] 3% | [2]; at 50.0 µM 29.9% | [3]; [7] 21% | [3]; at 50.0 µM 65.5% | [4]; [7] 11% | [4]; [8] 65% | [5]; [7] -4% | [5]; at 50.0 µM 38% | [6]; [7] 10%

O=C(/C=C/c1ccccc1)C1(c2ccccc2)CC1
active: [1]; at 50.0 µM 79.8%
inactive: [1]; [7] -125% | [1]; [8] -56% | [2]; [7] -51% | [2]; [8] -42% | [2]; at 50.0 µM 60.9% | [3]; [7] -53% | [3]; [8] -2% | [3]; at 50.0 µM 68.9% | [4]; [7] -55% | [4]; [8] -34% | [4]; at 50.0 µM -21.4% | [5]; [7] -58% | [5]; [8] 39% | [5]; at 50.0 µM 44.5% | [6]; [7] -115% | [6]; [8] -93% | [6]; at 50.0 µM 66.5%

c1ccc(C[n+]2cccc(-c3cc4ccccc4[nH]3)c2)cc1
inactive: [1]; [7] 12% | [1]; [8] 14% | [1]; at 50.0 µM -21.7% | [2]; [7] 0% | [2]; [8] -42% | [2]; at 50.0 µM -24.6% | [3]; [7] -9% | [3]; [8] 17% | [3]; at 50.0 µM -45.2% | [4]; [7] -46% | [4]; [8] -23% | [5]; [7] -17% | [5]; [8] -9% | [5]; at 50.0 µM -43.5% | [6]; [7] -1% | [6]; [8] 13% | [6]; at 50.0 µM -3.55%
active: [4]; at 50.0 µM 77.3%

COc1ccc(/C=N/Nc2ccccc2)cc1
active: [1]; [8] 97% | [1]; at 50.0 µM 98.5% | [2]; [8] 85% | [2]; at 50.0 µM 99% | [3]; [8] 97% | [3]; at 50.0 µM 98.9% | [4]; [8] 93% | [4]; at 50.0 µM 98.7% | [5]; [8] 97% | [5]; at 50.0 µM 99% | [6]; [8] 96% | [6]; at 50.0 µM 98.4%
inactive: [1]; [7] 7% | [2]; [7] -12% | [3]; [7] -6% | [4]; [7] -9% | [5]; [7] -17% | [6]; [7] 8%

O=C(Nc1ccccc1)c1ccc(Cl)cc1Cl
inactive: [1]; [7] -15% | [1]; [8] -21% | [1]; at 50.0 µM 1.35% | [2]; [7] -9% | [2]; [8] -4% | [2]; at 50.0 µM 1.85% | [3]; [7] -2% | [3]; [8] 7% | [3]; at 50.0 µM -3.15% | [4]; [7] 31% | [4]; [8] -50% | [4]; at 50.0 µM -7.95% | [5]; [7] 4% | [5]; [8] -34% | [5]; at 50.0 µM 8.75% | [6]; [7] -6% | [6]; [8] -8% | [6]; at 50.0 µM 8.05%

Cc1ccc(C2SCc3nc4ccccc4n32)cc1 (stereo not given)
active: [5]; [8] 93% | [5]; at 50.0 µM 70.4% | [6]; [8] 86%
inactive: [1]; [7] -4% | [1]; [8] 51% | [1]; at 50.0 µM 31.2% | [2]; [7] -38% | [2]; [8] 39% | [2]; at 50.0 µM 20.8% | [3]; [7] -26% | [3]; [8] 57% | [3]; at 50.0 µM 49.1% | [4]; [7] 2% | [4]; [8] 46% | [4]; at 50.0 µM 34% | [5]; [7] -2% | [6]; [7] 13% | [6]; at 50.0 µM 48.9%

Nc1cc2c(c[n+](CCCCCCCCCC[n+]3cc4c5ccccc5c(N)cc4c4ccccc43)c3ccccc23)c2ccccc12
inactive: [1]; [7] 20% | [2]; [7] 36% | [3]; [7] 56% | [4]; [7] 16% | [5]; [7] 58% | [6]; [7] 63%
active: [1]; [8] 94% | [1]; at 50.0 µM 88% | [2]; [8] 96% | [2]; at 50.0 µM 91.8% | [3]; [8] 95% | [3]; at 50.0 µM 85% | [4]; [8] 92% | [4]; at 50.0 µM 87.8% | [5]; [8] 95% | [5]; at 50.0 µM 81% | [6]; [8] 95% | [6]; at 50.0 µM 83.6%

COC1(OC)CNC(C(=O)O)C1 (stereo not given)
inactive: [1]; [7] -154% | [1]; [8] -139% | [1]; at 50.0 µM 19.1% | [2]; [7] -44% | [2]; [8] -45% | [2]; at 50.0 µM 2.65% | [3]; [7] -66% | [3]; [8] -59% | [3]; at 50.0 µM 18.2% | [4]; [7] -54% | [4]; [8] -49% | [4]; at 50.0 µM 2.4% | [5]; [7] -71% | [5]; [8] -66% | [5]; at 50.0 µM 21.4% | [6]; [7] -141% | [6]; [8] -111% | [6]; at 50.0 µM 13.3%
